We go through six compounds from PubChem BioAssay (NCI).

Common to all, as to assay: NCI-60 one-dose screen, 48 h (100 = growth as untreated, 0 = no growth, -100 = all killed)
The test system of experiment [1] is NCI-H23 lung. As to conditions: 10 µM unless noted.
The test system of experiment [2] is NCI-H226 lung. As to conditions: 10 µM unless noted.
The test system of experiment [3] is NCI-H322M lung. The following applies: 10 µM unless noted.
Experiment [4] has as its system HOP-62 NSCLC. As to conditions: 10 µM unless noted.
The subject of experiment [5] is NCI-H460 lung. As to conditions: 10 µM unless noted.
Experiment [6] concerns HOP-92 NSCLC. As to conditions: 10 µM.
In experiment [7] the test system is NCI-H522 lung. The following applies: 10 µM unless noted.
Experiment [8] relates to A549/ATCC NSCLC. As to conditions: 10 µM unless noted.
Experiment [9] deals with 786-0 renal. As to conditions: 10 µM unless noted.
Experiment [10] deals with COLO 205 colon. As to conditions: 10 µM unless noted.
The test system of experiment [11] is DU-145 prostate. The following applies: 10 µM unless noted.
Experiment [12] deals with K-562 leukemia. As to conditions: 10 µM unless noted.
Experiment [13] deals with MALME-3M melanoma. The following applies: 10 µM unless noted.
Experiment [14] has as its system MDA-MB-231 breast. As to conditions: 10 µM unless noted.
In experiment [15] the test system is SF-268 CNS. The following applies: 10 µM unless noted.
Experiment [16] has as its system SF-295 CNS. As to conditions: 10 µM unless noted.
Experiment [17] deals with SF-539 CNS. The following applies: 10 µM unless noted.
Experiment [18] has as its system UACC-257 melanoma. The following applies: 10 µM unless noted.

SMILES strings stand for the structures. The panel holds about 83,000 compounds, 20% with a hit somewhere; the sample as a whole holds those more often.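 Each cell line was grown in a 96-well plate and treated with one concentration of compound for 48 hours. Values below 10 were considered active.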 A number with no mark means an inactive call. Activity calls are given as the source filed them.

With `Nc1ncc(-c2ccc3ncnc(Nc4cccc(Cl)c4F)c3c2)cn1`, the growth was 72.8% in [1]; 66.6% in experiment [2]; 11% in experiment [3]; 47.5% in experiment [4]; 62.2% in experiment [5]; 31.3% in experiment [6]. The growth is 32.2% in experiment [7]; 51.9% in experiment [8]; 43.5% in experiment [9]; 86.4% in [10]; 48.9% in experiment [11]; 80.5% in experiment [12]. Besides, the growth in [13] was 49.3%; in experiment [14], 55.3%; in [15], 53.8%; in experiment [16], 44.9%; in [17], 68.4%; in [18], 89.4%.
As to `COc1ccc(C(=O)c2c(N)c(C#N)cn2-c2ccccc2OC)cc1`, the growth was 32.8% in [1]; 60.5% in experiment [2]; 75.2% in [3]; 56.3% in experiment [4]; 17.4% in experiment [5]; 52.5% in experiment [6]. Moreover, the growth is -1.29% (active) in experiment [7]; 53.4% in [8]; 43.7% in experiment [9]; 38.5% in [10]; 52.4% in experiment [11]; 13.3% in experiment [12]. The growth in [13] is 42%; in [14] it was 48.6%; in experiment [15], 44.1%; in [16], 8.45% (active); in experiment [17], 12.4%; in experiment [18] it was 66.9%.
For `Cc1nc(-c2ccccc2O)ccc1C(=O)N=Nc1c(O)[nH]c2ccc(Br)cc12`, the growth in [1] was 96.2%; in [2] it was 81.4%; in [3] it was 99.5%; in experiment [4], 84.3%; in experiment [5] it was 99.8%; in experiment [6], 62.1%. The growth is 97% in experiment [7]; 103% in experiment [8]; 102% in experiment [9]; 105% in experiment [10]; 113% in [11]; 113% in experiment [12]. For the same compound, the growth in [13] is 85.4%; in experiment [14], 87.6%; in experiment [15], 96.7%; in [16], 104%; in experiment [17], 95.7%; in [18] it was 104%.
As for `CC(c1ccccc1)N1CSc2nc3ncncc3n2C1` (stereo not drawn), the growth in [1] was 24.1%; in experiment [2], 48.8%; in [3], 40.9%; in experiment [4], 26.9%; in experiment [5], 51.2%; in experiment [6], 65.5%. Besides, the growth in experiment [7] is 38.2%; in experiment [8] it was 72%; in [9] it was 29.6%; in experiment [10] it was 32.8%; in [11], 33.3%; in experiment [12], 20.9%. Besides, the growth in [13] is 38.2%; in [14], 32.7%; in experiment [15], 28.4%; in experiment [16] it was 21.6%; in [17], 23.5%; in experiment [18] it was 44.5%.
Turning to `COc1cc(/C=C2\C(=O)Nc3ccccc32)ccc1OCc1ccc(Cl)cc1`, the growth in [1] was 93.3%; in experiment [2] it was 96.6%; in [3], 99.7%; in experiment [4], 101%; in experiment [5] it was 41.1%; in [6], 112%. For the same compound, the growth in experiment [7] was 95.8%; in experiment [8], 107%; in experiment [9], 106%; in experiment [10], 116%; in experiment [11] it was 98.7%; in experiment [12] it was 98.5%. Further, the growth in experiment [13] was 95.5%; in experiment [14], 99%; in experiment [15] it was 98.6%; in experiment [16], 103%; in experiment [17] it was 98%; in experiment [18], 125%.
As for `COc1ccccc1-n1cc(C#N)c(N)c1C(=O)c1ccc(Cl)cc1`, the growth in [1] was 90.8%; in experiment [2], 97.7%; in experiment [3] it was 103%; in experiment [4], 87.7%; in [5], 87.8%; in [6] it was 101%. In addition, the growth was 22.4% in experiment [7]; 94.6% in experiment [8]; 104% in experiment [9]; 86.8% in experiment [10]; 93.8% in experiment [11]; 20.8% in [12]. The growth is 59.5% in [13]; 68.2% in experiment [14]; 85.2% in experiment [15]; 78.8% in experiment [16]; 91.8% in experiment [17]; 87.5% in experiment [18].
